Results: PubChem BioAssay (NCATS)
Records with an inconclusive call do not appear. Entries that show only a call come without a potency. Unmarked numbers belong to inactive results. The source made the active and inactive calls. The call rests on the fitted dose curve; in most records, active means well fitted inhibition curve with a large enough effect; inconclusive means small, poorly fitted or top-dose-only effect; inactive means flat fitted curve, though single readings scatter.

Assay: P-glycoprotein substrates identified in KB-8-5-11 adenocarcinoma cell line, qHTS therapeutic library screen (AID 1346987); further: nearly all actives have a fitted effect of over 65% in size
Details: KB-8-5-11 (P-gp overexpressing) viability, CellTiter-Glo, 72 h; series mostly up to 44.5 µM
Summary of the method: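 P-gp-mediated resistance screen: KB-8-5-11 cells treated 72 h with compounds in dose-response. CellTiter-Glo viability.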

Row | Structure (SMILES) | Potency | outcome | activity change, negative = cytotoxicity
1 | COc1ccc2cc(OCC3(C(=O)O)CN(C(=O)c4ccc(F)cc4)C3)ccc2c1 | inactive | – | –
2 | CCOc1ccc2c(c1)C(C)=CC(C)(C)N2 | inactive | – | –
3 | CCCCN(CCCC)C(=O)CN1C[C@H](c2ccc3c(c2)OCO3)[C@@H](C(=O)O)[C@@H]1c1ccc(OC)cc1 | inactive | – | –
4 | CC1=CC2(O)/C=C/C(C)(O)CC(O)/C=C/C(=O)OC23C(=O)NC(CC(C)C)C3C1C (centres undefined) | inactive | – | –
5 | CC1CCC2(C(=O)OC3OC(CO)C(O)C(O)C3O)CCC3(C)C(=CCC4C5(C)CC(O)C(O)C(C)(C(=O)O)C5CCC43C)C2C1(C)O (centres undefined) | inactive | – | –
6 | C[C@@H]1CC[C@]2(C)C(C[C@@H](O)[C@H](O)[C@]23CO3)[C@@]1(C)CCc1ccoc1 (some centres undefined) | inactive | – | –
7 | C[C@@H]1O[C@@H](O[C@H]2[C@H](O)[C@@H](O)[C@H](OC[C@H]3O[C@@H](OC(=O)[C@]45CCC(C)(C)C[C@H]4C4=CCC6[C@@]7(C)C[C@H](O)[C@H](O[C@@H]8O[C@H](CO)[C@@H](O)[C@H](O)[C@H]8O)[C@@](C)(C(=O)O)C7CC[C@@]6(C)[C@]4(C)CC5)[C@H](O[C@@H]4O[C@H](CO)[C@@H](O)[C@H](O)[C@H]4O)[C@@H](O)[C@@H]3O)O[C@@H]2CO)[C@H](O)[C@H](O)[C@H]1O (some centres undefined) | – | inactive [at 9.29 µM] | –
8 | C=CC(C)(O)CC/C=C(\C)C(=O)OC1CC2(C(=O)O)CCC3(C)C(=CCC4C5(C)CCC(OC6OC(COC7OCC(O)C(O)C7O)C(O)C(OC7OCC(O)C(O)C7O)C6OC6OC(CO)C(O)C(O)C6OC6OCC(O)C(O)C6O)C(C)(C)C5CCC43C)C2CC1(C)C (centres undefined) | – | inactive [at 9.29 µM] | –
9 | CC(/C=C/[C@]1(O)[C@@]2(C)CO[C@@]1(C)C[C@@H](O)C2)=C\C(=O)O[C@@H]1O[C@H](CO)[C@@H](O)[C@H](O)[C@H]1O | inactive | – | –
10 | CC1(CO)CC[C@]2(C(=O)O[C@@H]3O[C@H](CO)[C@@H](O)[C@H](O)[C@H]3O)CC[C@]3(C)C(=CCC4[C@@]5(C)CC[C@H](O[C@@H]6O[C@H](C(=O)O)[C@@H](O)[C@H](O)[C@H]6O)C(C)(C)C5CC[C@]43C)C2C1 (some centres undefined) | – | – | 7.12% [at 9.29 µM]
11 | C[C@H]1[C@H](C)CC[C@]2(C(=O)O[C@@H]3O[C@H](CO)[C@@H](O)[C@H](O)[C@H]3O)CC[C@]3(C(=O)O)C(=CCC4[C@@]5(C)CC[C@H](O[C@@H]6O[C@H](CO)[C@@H](O)[C@H](O)[C@H]6O)C(C)(C)C5CC[C@]43C)[C@H]12 (some centres undefined) | – | inactive [at 9.29 µM] | –
12 | C=C1CCC(OC(C)=O)C2(C)CC3(O)OC(=O)C(C)=C3CC12 (centres undefined) | inactive | – | –
13 | COC1C2=C(COC2=O)C2(C)CCCC(C)(CO)C2C1OC(=O)c1ccccc1 (centres undefined) | inactive | – | –
14 | CC1(C)CCCC2(C)C1C(O)C=C(CO)C2(O)C(=O)O (centres undefined) | inactive | – | –
15 | CC(c1c[nH]c2ccccc12)C(O)C(=O)O (centres undefined) | inactive | – | –
16 | IC(I)I | inactive | – | –
17 | CCC(=O)N[C@@H]1Cc2ccccc2[C@H](c2ccccc2)C1 | inactive | – | –
18 | C=CC(C)(O)CO[C@@H]1O[C@H](CO)[C@@H](O)[C@H](O)[C@H]1O (some centres undefined) | inactive | – | –
19 | CC1(C)CC[C@]2(C(=O)O)CC[C@]3(C)C(=CCC4[C@@]5(C)CCC(O[C@@H]6OC[C@H](O)[C@H](O)[C@H]6O[C@@H]6O[C@H](CO)[C@@H](O)[C@H](O)[C@H]6O)[C@@](C)(CO)C5CC[C@]43C)[C@@H]2C1 (some centres undefined) | inactive | – | –
20 | CC12CC34C=CC(=O)C(C)(CCC(=O)O)C3C(CC1C4)O2 (centres undefined) | inactive | – | –

Row | Structure (SMILES) | Potency | outcome | activity change, negative = cytotoxicity
21 | Cn1c(=O)c2nc(/C=C/c3cccc(Cl)c3)n(C)c2n(C)c1=O | inactive | – | –
22 | CCOC(=O)[C@H](CCc1ccccc1)N[C@@H](C)C(=O)N1C2CCCCC2C[C@H]1C(=O)O (some centres undefined) | inactive | – | –
23 | CCCCCCCC(=O)O | inactive | – | –
24 | CC1=C2[C@@H]([C@H](C)CC[C@H]2/C=C(\C)C(=O)O)[C@H](O)C1 | inactive | – | –
25 | C=CC1(C)CC2=CCC3C(C)(C(=O)O)CCCC3(C)C2CC1OC(C)=O (centres undefined) | inactive | – | –
26 | O=C(/C=C/c1ccc(O)c(O)c1)OCc1ccccc1O[C@@H]1O[C@H](CO)[C@@H](O)[C@H](O)[C@H]1O | inactive | – | –
27 | Cc1coc2c1CC1OC1(C)CCC1OC1(C)C2 (centres undefined) | inactive | – | –
28 | CC(C)C1=CCC(C)(O)C(OC2OC(CO)C(O)C(O)C2O)C1 (centres undefined) | inactive | – | –
29 | NCc1ccccc1CC(=O)N[C@@H]1C(=O)N2C(C(=O)O)=C(CSc3nnnn3CC(=O)O)CS[C@H]12 | inactive | – | –
30 | CC1(C)CC2C3=CCC4C5(C)CCC(OC6OC(C(=O)O)C(O)C(O)C6OC6OC(CO)C(O)C(O)C6OC6OC(CO)C(O)C(O)C6O)C(C)(CO)C5CCC4(C)C3(C)CCC2(C)C(OC2OCC(O)C(OC3OC(CO)C(O)C(O)C3O)C2O)C1O (centres undefined) | – | – | 1.76% [at 9.29 µM]
31 | CC(=O)C1CCC2(C)C3=C(CCC12C)C1(C)CCC(=O)C(C)(C)C1CC3 (centres undefined) | inactive | – | –
32 | COc1ccc(C(=O)O[C@H]2CC(C)=CC[C@@]3(C)[C@@H](OC(C)=O)C[C@@](O)(C(C)C)[C@H]23)cc1 | inactive | – | –
33 | COc1c(C)c(OCC=C(C)C)cc2c1C(=O)NC2=O | inactive | – | –
34 | C[C@H]1[C@H](C)CC[C@]2(C(=O)O)CC[C@]3(C)C(=CC[C@@H]4[C@@]5(C)C[C@@H](O)[C@H](O)[C@@](C)(CO)[C@@H]5CC[C@]43C)[C@H]12 | inactive | – | –
35 | O=C1NCc2nc3ccccc3c(=O)n2C1Cc1c[nH]c2ccccc12 (centres undefined) | inactive | – | –
36 | O=C(c1ccc(NS(=O)(=O)c2cccc3cccnc23)cc1)N1CCN(CC2CC2)CC1 | inactive | – | –
37 | C=CC(C)(C)O[C@@H]1O[C@H](CO[C@@H]2OC[C@](O)(CO)[C@H]2O)[C@@H](O)[C@H](O)[C@H]1O | inactive | – | –
38 | COc1cc(/C=C/CO)ccc1O[C@@H]1O[C@H](CO)[C@@H](O)[C@H](O)[C@H]1O | inactive | – | –
39 | CC(=O)Oc1cc(C)c(OC(C)=O)c2ccccc12 | inactive | – | –
